Test results from PubChem BioAssay (NCI).
About 83,000 compounds went through this panel and 20% of them were active in at least one assay; those are over-represented in the sample as a whole.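 Single-dose data. Exposure time 48 hours. Values below 10 considered active.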 Values without a mark were called inactive.

Tested on: SK-MEL-28 melanoma
Assay: NCI-60 one-dose screen, 48 h (100 = growth as untreated, 0 = no growth, -100 = all killed)
Conditions: 10 µM unless noted
Procedure: Growth inhibition of the SK-MEL-28 human tumor cell line is measured as a screen for anti-cancer activity. Cells are grown in 96 well plates and exposed to the test compound for 48 hours. Compounds are tested at a single concentration, which is 10^-5 M for most compounds. The reported endpoint is percent growth (GI% or GIPRCNT), where numbers from 0 - 100% represent growth inhibition, and numbers from -100% - 0 represent cell death. For example, a value of 40 represents 60% growth inhibition. A value of 0 means no net growth occurred over the course of the experiment. A value of -40 indicates 40% of cells at the beginning of the experiment died by the end of the experiment. A value of -100 means all cells are dead at the end of the experiment.
NCI-60 Human Tumor Cell Lines Screen was performed using the standard one-dose NCI protocol, which is described in more detail at https://dtp.cancer.gov/discovery_development/nci-60/default.htm.
Compounds with GIPRCNT values below 10 were considered active. Activity score was based on GIPRCNT using the following formula: […]
Score is 0 for GIPRCNT values of 100 or above, 50 for GIPRCNT values of 0, and 100 for GIPRCNT values of -100.

| Compound | growth [%] |
| --- | --- |
| C/C(=N\O)c1ccccn1 | 110 |
| COc1ccc(Br)c2c1C(=O)CC2 | 135 |
| O=C(O)c1cccc(-n2ncc(Cl)c(Cl)c2=O)c1 | 102 |
| CCCCCC(=O)OCCC1CCCCC1 | 105 |
| NC(=O)c1cc2c3ccccc3ccn2c1-c1ccccc1 | 105 |
| CCOc1ccc2c(c1)c(C)cc(C)[n+]2CC | 102 |
| O=C(OC1CCCC1)c1ccccc1Cl | 107 |
| CCOC(C=O)OCC | 116 |
| CC(=O)c1cccc(N(C)S(=O)(=O)c2ccc(C)cc2)c1 | 93.6 |
| CCOP(=O)(NC(c1ccccc1)c1ccccc1)OCC | 106 |
| Cc1onc(-c2c(F)cccc2Cl)c1-c1ncc(-c2ccc(Br)cc2)o1 | 50.3 |
| C#CCSc1nnnn1-c1ccccc1 | 100 |
| O=c1[nH]c(=O)c2cc(Cl)cc(Cl)c2[nH]1 | 124 |
| CNc1ccccc1C(N)=O | 107 |
| CCCCN(C(=O)CC)c1ccccc1 | 104 |
| O=C(Nc1ccccc1)c1ccco1 | 105 |
| O=C(Oc1ccccc1Cl)c1ccc(Cl)cc1Cl | 109 |
| Clc1ccc(C(SCc2ccccc2)SCc2ccccc2)cc1 | 96.3 |
| Cc1onc(-c2ccccc2Cl)c1C(=O)Cl | 92.6 |
| CCC(C)c1c(N)n(S(=O)(=O)c2ccc(C)cc2)oc1=O (stereo not given) | 119 |

| Compound | growth [%] |
| --- | --- |
| Nc1ccc2c(c1)Cc1cc(N)c(N)cc1-2 | 107 |
| CCOC(=O)C1(N)CCCCC1 | 165 |
| c1ccc(Oc2c3ccccc3nc3ccccc23)cc1 | 61.2 |
| Nc1ccc(F)c(Cl)c1F | 109 |
| Cc1ccc(N)c(S(=O)(=O)O)c1 | 126 |
| O=S(=O)(c1ccc(NC(=S)NCc2cccnc2)cc1)N1CCCCC1 | 92.6 |
| CCOc1ccc(C(=O)NCC(C)C)cc1 | 106 |
| CCOc1ccccc1NC(=O)CCl | 87 |
| COC(c1ccc2c(c1)OCO2)C(C)Br (stereo not given) | 103 |
| Cc1ccc(NC(=O)c2ccccc2Cl)cc1 | 108 |
| BrCc1cccc(C[P+](c2ccccc2)(c2ccccc2)c2ccccc2)c1 | 67.6 |
| CN(C)c1ccc2c(N(C)C)cc(N(C)C)nc2c1 | 84.4 |
| N#CC1(O)CCCCC1 | 109 |
| Ic1cccs1 | 111 |
| COC1=C(OC)C(=O)C(SC/C=C(\C)CCCC(C)CCCC(C)CCCC(C)C)=CC1=O (stereo not given) | 40.8 |
| CSc1nsc(N)n1 | 106 |
| Nc1ncnc2c1ncn2C1OC(CO)C2OC21 (stereo not given) | 111 |
| CCCCOC(=O)c1ccc(NC(=O)CCl)cc1 | 102 |
| COc1ccc(NNS(=O)(=O)O)cc1 | 107 |
| CN(C(=S)S(=O)(=O)C12CC3CC(CC(C3)C1)C2)c1ccccc1 | 107 |
